± gives the standard deviation of the averaged measurements.

What all share (assay): relative enzymatic activity vs untreated control (fraction); higher = less inhibition
Settings in all cases: 100 µM; incubation time: 2 h at 37 C

One experiment relates to DNA gyrase. As to the method: (§1)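 In vitro enzymatic inhibition assays (ProFoldin kits) for 12 purified essential E. coli enzymes or complexes, each treated with 218 active antibacterial compounds at 100 µM for 2 h at 37°C. Read-outs were fluorescence or absorbance (phosphate detection, dye binding), converted to activity via standard curves and expressed relative to untreated DMSO controls.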

The target of a further experiment is DNA helicase (UniProt P0ACB1). As to the method: as §1
For a further experiment, the target named is DNA ligase (UniProt B1XA82). Here is the method: as §1
In the next experiment the target is DNA polymerase (UniProt P10443). Here is the method: as §1
The target in another experiment is DNA primase (UniProt P0ABS7). As to the method: as §1
A further experiment deals with GlmU (UniProt A7ZTU1). Here is the method:
as §1

For the next experiment, the target named is Guanlyate kinase (UniProt Q0TBG1). As to the method:
as §1

A further experiment addresses MurA (UniProt Q3YX52). As to the method: as §1
The target in another experiment is T1, MurD (UniProt P14900).
T1 sequence (whole entry): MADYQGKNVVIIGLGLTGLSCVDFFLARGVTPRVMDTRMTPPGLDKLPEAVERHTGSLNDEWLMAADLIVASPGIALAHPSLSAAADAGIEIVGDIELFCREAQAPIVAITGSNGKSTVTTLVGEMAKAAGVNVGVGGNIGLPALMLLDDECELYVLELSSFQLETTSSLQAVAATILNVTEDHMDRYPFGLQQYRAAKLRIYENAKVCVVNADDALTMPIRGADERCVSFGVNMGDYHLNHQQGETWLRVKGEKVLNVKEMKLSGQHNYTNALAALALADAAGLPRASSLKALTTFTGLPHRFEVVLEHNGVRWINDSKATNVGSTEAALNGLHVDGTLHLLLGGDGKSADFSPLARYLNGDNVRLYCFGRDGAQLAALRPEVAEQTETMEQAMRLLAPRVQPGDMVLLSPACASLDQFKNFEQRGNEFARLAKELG
As to the method: as §1

The next experiment addresses T2, MurF (UniProt P11880).
T2 sequence (whole entry): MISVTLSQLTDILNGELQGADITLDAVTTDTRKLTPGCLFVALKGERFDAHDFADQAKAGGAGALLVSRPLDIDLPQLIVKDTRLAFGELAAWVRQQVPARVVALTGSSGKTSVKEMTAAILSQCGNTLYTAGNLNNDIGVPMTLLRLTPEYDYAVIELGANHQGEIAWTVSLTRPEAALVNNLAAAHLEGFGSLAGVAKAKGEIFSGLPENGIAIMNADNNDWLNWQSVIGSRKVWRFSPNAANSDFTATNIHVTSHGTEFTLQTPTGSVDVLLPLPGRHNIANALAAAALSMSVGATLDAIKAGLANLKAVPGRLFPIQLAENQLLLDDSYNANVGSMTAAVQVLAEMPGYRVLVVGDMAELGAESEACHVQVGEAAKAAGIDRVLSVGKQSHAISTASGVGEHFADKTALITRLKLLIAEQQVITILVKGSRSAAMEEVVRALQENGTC
As to the method:
as §1

A further experiment has as its system RNA polymerase. As to the method: as §1

Chain of DNA ligase (B1XA82 whole entry): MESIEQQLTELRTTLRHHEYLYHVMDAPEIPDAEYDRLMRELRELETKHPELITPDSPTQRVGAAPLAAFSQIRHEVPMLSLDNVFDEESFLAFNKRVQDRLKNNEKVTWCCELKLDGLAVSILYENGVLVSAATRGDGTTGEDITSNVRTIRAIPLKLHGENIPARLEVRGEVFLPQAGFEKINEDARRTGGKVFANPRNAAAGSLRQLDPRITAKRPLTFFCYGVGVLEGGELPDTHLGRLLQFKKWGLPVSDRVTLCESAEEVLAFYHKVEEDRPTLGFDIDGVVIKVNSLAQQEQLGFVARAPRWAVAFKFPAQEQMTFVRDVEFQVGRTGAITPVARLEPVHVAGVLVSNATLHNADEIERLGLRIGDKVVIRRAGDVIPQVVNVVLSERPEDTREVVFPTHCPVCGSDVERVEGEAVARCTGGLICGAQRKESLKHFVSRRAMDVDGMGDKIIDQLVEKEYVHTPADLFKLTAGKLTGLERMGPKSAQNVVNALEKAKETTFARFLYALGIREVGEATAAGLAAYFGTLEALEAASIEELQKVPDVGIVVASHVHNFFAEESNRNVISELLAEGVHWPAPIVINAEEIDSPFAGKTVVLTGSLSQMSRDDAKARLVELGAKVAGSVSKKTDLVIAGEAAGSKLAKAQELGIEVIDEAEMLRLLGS
Chain of MurA (Q3YX52 whole entry): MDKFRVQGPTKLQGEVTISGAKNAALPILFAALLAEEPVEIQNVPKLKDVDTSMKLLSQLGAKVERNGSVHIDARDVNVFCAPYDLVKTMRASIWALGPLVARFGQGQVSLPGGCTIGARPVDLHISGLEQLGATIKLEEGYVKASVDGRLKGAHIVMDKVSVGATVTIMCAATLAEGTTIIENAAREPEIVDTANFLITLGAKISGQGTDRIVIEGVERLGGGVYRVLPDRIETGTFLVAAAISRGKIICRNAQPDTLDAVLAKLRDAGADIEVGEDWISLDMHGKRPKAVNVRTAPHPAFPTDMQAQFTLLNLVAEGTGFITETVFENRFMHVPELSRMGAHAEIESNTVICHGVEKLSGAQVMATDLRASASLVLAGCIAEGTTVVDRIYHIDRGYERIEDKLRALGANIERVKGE
Chain of DNA polymerase (P10443 whole entry): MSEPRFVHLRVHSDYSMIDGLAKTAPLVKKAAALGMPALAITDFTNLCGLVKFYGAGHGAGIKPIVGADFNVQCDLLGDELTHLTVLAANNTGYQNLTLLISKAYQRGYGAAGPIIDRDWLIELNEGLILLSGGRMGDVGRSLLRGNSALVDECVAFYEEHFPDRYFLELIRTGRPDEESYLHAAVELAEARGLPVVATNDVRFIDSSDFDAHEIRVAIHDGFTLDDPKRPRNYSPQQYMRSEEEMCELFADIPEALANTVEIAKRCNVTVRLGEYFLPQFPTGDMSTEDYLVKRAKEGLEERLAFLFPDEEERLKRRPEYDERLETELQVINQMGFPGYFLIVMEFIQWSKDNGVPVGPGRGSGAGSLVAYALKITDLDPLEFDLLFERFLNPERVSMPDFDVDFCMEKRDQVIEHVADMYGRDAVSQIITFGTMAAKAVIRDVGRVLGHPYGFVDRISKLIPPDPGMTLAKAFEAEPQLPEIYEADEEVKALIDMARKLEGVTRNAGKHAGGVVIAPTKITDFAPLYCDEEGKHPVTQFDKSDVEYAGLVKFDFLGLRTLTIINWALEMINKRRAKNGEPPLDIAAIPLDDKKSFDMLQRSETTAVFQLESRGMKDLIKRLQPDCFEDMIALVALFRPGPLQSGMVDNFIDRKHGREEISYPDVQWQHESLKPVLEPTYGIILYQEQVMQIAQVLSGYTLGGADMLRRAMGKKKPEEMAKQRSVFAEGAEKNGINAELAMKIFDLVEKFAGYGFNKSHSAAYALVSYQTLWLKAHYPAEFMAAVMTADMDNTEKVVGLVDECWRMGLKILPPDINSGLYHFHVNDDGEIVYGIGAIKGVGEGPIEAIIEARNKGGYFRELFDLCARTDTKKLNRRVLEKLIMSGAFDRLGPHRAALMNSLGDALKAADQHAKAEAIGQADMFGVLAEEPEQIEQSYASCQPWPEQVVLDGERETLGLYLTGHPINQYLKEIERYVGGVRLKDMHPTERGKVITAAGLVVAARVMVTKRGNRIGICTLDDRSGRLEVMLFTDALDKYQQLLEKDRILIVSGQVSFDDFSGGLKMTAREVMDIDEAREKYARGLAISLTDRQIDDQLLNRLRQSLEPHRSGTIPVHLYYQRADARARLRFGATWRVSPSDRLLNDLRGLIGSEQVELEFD
Chain of GlmU (A7ZTU1 whole entry, looked up): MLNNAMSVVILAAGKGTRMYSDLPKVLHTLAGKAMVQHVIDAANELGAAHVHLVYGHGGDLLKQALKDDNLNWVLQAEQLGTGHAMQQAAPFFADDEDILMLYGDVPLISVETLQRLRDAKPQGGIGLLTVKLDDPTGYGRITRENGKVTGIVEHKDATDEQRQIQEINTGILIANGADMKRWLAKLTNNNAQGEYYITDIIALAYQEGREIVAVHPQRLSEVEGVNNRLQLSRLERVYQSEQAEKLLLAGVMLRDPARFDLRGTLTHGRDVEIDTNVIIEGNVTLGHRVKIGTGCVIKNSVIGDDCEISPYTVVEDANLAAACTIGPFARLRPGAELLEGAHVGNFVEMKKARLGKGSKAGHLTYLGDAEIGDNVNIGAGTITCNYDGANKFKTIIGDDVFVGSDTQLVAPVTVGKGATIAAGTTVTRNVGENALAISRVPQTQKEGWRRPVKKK
Chain of Guanlyate kinase (Q0TBG1 whole entry): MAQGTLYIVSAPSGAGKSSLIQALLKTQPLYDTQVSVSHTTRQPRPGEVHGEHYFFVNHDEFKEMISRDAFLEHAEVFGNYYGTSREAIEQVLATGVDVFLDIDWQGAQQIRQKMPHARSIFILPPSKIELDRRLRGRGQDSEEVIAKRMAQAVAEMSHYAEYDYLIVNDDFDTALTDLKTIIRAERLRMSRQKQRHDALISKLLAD
Chain of DNA helicase (P0ACB1 whole entry): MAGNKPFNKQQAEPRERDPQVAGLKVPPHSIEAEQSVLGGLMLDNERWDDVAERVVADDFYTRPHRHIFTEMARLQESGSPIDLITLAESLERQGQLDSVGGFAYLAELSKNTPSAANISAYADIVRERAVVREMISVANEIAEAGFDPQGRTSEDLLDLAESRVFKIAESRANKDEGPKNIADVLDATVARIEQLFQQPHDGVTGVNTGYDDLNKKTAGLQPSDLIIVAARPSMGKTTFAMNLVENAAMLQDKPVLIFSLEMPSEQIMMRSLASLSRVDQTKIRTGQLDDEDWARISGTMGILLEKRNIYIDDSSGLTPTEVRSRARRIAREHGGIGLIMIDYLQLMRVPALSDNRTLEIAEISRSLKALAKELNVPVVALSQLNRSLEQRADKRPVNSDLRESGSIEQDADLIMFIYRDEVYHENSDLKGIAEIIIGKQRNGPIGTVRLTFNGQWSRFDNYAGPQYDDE
Chain of DNA primase (P0ABS7 whole entry): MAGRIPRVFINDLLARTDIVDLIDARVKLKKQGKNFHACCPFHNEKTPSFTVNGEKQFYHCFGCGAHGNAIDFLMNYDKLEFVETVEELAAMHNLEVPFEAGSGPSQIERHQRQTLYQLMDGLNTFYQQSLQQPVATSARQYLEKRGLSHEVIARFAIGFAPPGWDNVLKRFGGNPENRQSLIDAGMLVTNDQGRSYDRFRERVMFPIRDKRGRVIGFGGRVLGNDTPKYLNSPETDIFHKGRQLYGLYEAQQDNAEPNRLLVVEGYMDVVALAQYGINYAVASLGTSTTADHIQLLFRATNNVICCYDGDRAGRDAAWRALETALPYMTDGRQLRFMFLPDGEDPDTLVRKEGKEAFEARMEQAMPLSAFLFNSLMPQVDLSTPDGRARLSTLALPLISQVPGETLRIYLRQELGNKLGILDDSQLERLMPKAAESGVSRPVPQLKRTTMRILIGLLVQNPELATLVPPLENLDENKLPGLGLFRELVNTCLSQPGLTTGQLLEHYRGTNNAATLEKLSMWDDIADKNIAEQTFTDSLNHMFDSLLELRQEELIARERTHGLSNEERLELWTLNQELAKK

Turning to `COC1C=COC2(C)Oc3c(C)c(O)c4c(O)c(c(C=NN5CCN(C6CCCC6)CC5)c(O)c4c3C2=O)NC(=O)C(C)=CC=CC(C)C(O)C(C)C(O)C(C)C(OC(C)=O)C1C` (stereo not drawn), the relative enzymatic activity with DNA gyrase came out at 0.305 ± 0.28; in the experiment with DNA helicase it was 0.66 ± 0.082; with DNA ligase it was 0.866 ± 0.13; with DNA polymerase, 0.952 ± 0.37; in the experiment with DNA primase it was 0.647 ± 0.093; with GlmU it was 0.259 ± 0.016. For the same compound, the relative enzymatic activity with Guanlyate kinase was 0.435 ± 0.013; with MurA it was 0.144 ± 0.12; in the experiment with MurD it was 0.132 ± 0.046; in the experiment with MurF it was 0.4854 ± 0.0039; in the experiment with RNA polymerase, 0.0856 ± 0.00076.

For the compound `CC(N)O.Cc1cc(CC(C)CC(C)(C)C)n(O)c(=O)c1` (stereo not drawn), the relative enzymatic activity in the experiment on DNA gyrase amounted to 0.964 ± 0.11; in the experiment with DNA helicase, 0.621 ± 0.26; in the experiment with DNA ligase it was 1.17 ± 0.13; with DNA polymerase, 1.16 ± 0.23; with DNA primase it was 0.719 ± 0.22; with GlmU, 1.095 ± 0.0024. The relative enzymatic activity with Guanlyate kinase turned out to be 0.963 ± 0.12; with MurA, 0.844 ± 0.05; in the experiment with MurD, 0.636 ± 0.43; with MurF it was 0.592 ± 0.82; in the experiment on RNA polymerase, 0.884 ± 0.076.

On to `O=C1CN(N=Cc2ccc([N+](=O)[O-])o2)C(=O)N1`, for which the relative enzymatic activity in the experiment on DNA gyrase was 1.07 ± 0.045; with DNA helicase, 0.467 ± 0.062; in the experiment with DNA ligase it was 1.42 ± 0.59; with DNA polymerase, 1.32 ± 0.47; with DNA primase it was 0.655 ± 0.11; with GlmU, 0.964 ± 0.044. Moreover, the relative enzymatic activity with Guanlyate kinase was 0.855 ± 0.027; in the experiment with MurA, 0.649 ± 0.061; in the experiment with MurD it was 0.593 ± 0.41; with MurF, 0.96 ± 0.23; in the experiment with RNA polymerase, 0.815 ± 0.028.

On to `N[C@@H]1[C@H]2CN(c3nc4c(cc3F)c(=O)c(C(=O)O)cn4-c3ccc(F)cc3F)C[C@@H]12`, for which the relative enzymatic activity was 0.0708 ± 0.1 in the experiment on DNA gyrase; 0.354 ± 0.0078 in the experiment with DNA helicase; 1.04 ± 0.084 with DNA ligase; 1.14 ± 0.23 with DNA polymerase; 0.689 ± 0.063 with DNA primase; 0.912 ± 0.029 with GlmU. In addition, the relative enzymatic activity with Guanlyate kinase was 0.937 ± 0.033; in the experiment with MurA, 0.596 ± 0.17; in the experiment with MurD it was 0.555 ± 0.39; in the experiment with MurF, 0.928 ± 0.22; in the experiment on RNA polymerase, 0.783 ± 0.071.

Consider `CC[C@H]1OC(=O)C[C@@H](O)[C@H](C)[C@@H](O[C@@H]2O[C@H](C)C[C@H](N(C)C)[C@H]2O)[C@@H](CC=O)C[C@@H](C)C(=O)/C=C/[C@]2(C)O[C@H]2[C@@H]1C`, for which the relative enzymatic activity stood at 0.781 ± 0.33 in the experiment on DNA gyrase; 0.296 ± 0.13 in the experiment with DNA helicase; 0.912 ± 0.064 in the experiment with DNA ligase; 1.17 ± 0.26 in the experiment with DNA polymerase; 0.854 ± 0.017 with DNA primase; 1.0039 ± 0.00034 with GlmU. Moreover, the relative enzymatic activity stood at 0.968 ± 0.11 in the experiment with Guanlyate kinase; 0.673 ± 0.17 with MurA; 0.55 ± 0.38 in the experiment with MurD; 1.06 ± 0.2 in the experiment with MurF; 0.864 ± 0.08 in the experiment with RNA polymerase.

Regarding `CN(C)C1C(O)=C(C(N)=O)C(=O)C2(O)C(O)=C3C(=O)c4c(O)ccc(Cl)c4C(O)C3CC12.Cl` (stereo not drawn), the relative enzymatic activity in the experiment with DNA gyrase is 0.59 ± 0.38; in the experiment with DNA helicase, 0.359 ± 0.13; with DNA ligase, 1.03 ± 0.047; with DNA polymerase, 1.16 ± 0.26; in the experiment with DNA primase, 0.64 ± 0.12; with GlmU, 1.005 ± 0.0054. Also, the relative enzymatic activity in the experiment with Guanlyate kinase stood at 0.874 ± 0.1; with MurA it was 0.133 ± 0.045; in the experiment with MurD it was 0.593 ± 0.41; in the experiment with MurF it was 0.937 ± 0.17; with RNA polymerase it was 0.804 ± 0.072.

`CC(C)CCCC(=O)N[C@@H](CCNCS(=O)(=O)O)C(=O)N[C@H](C(=O)N[C@@H](CCNCS(=O)(=O)O)C(=O)N[C@H]1CCNC(=O)[C@H]([C@@H](C)O)NC(=O)[C@H](CCNCS(=O)(=O)O)NC(=O)[C@H](CCNCS(=O)(=O)O)NC(=O)[C@H](CC(C)C)NC(=O)[C@H](CC(C)C)NC(=O)[C@H](CCNCS(=O)(=O)O)NC1=O)[C@@H](C)O`: the relative enzymatic activity in the experiment with DNA gyrase stood at 0.555 ± 0.027; with DNA helicase it was 0.608 ± 0.27; with DNA ligase, 1.01 ± 0.41; in the experiment with DNA polymerase it was 1.14 ± 0.27; with DNA primase it was 0.8249 ± 0.007; with GlmU, 1.0459 ± 0.00074. Further, the relative enzymatic activity came to 0.666 ± 0.056 in the experiment with Guanlyate kinase; 0.723 ± 0.12 with MurA; 0.585 ± 0.35 with MurD; 0.903 ± 0.13 with MurF; 0.813 ± 0.041 in the experiment with RNA polymerase.

Consider `CCOC(=O)CCC(=O)O[C@H]1[C@H](O[C@@H]2[C@@H](C)[C@H](O[C@H]3C[C@@](C)(OC)[C@@H](O)[C@H](C)O3)[C@@H](C)C(=O)O[C@H](CC)[C@@](C)(O)[C@H](O)[C@@H](C)C(=O)[C@H](C)C[C@@]2(C)O)O[C@H](C)C[C@@H]1N(C)C`, for which the relative enzymatic activity with DNA gyrase turned out to be 0.685 ± 0.3; with DNA helicase it was 0.691 ± 0.34; with DNA ligase, 0.982 ± 0.061; with DNA polymerase, 1.17 ± 0.28; with DNA primase, 0.835 ± 0.0032; in the experiment with GlmU, 1.018 ± 0.0098. The relative enzymatic activity was 0.941 ± 0.052 with Guanlyate kinase; 0.816 ± 0.11 in the experiment with MurA; 0.599 ± 0.4 with MurD; 0.961 ± 0.23 with MurF; 0.831 ± 0.037 with RNA polymerase.

Turning to `NCc1ccccc1CC(=O)NC1C(=O)N2C(C(=O)O)=C(CSc3nnnn3CC(=O)O)CSC12` (stereo not drawn), the relative enzymatic activity is 1.03 ± 0.026 in the experiment on DNA gyrase; 0.487 ± 0.014 with DNA helicase; 1.19 ± 0.037 in the experiment with DNA ligase; 1.38 ± 0.51 with DNA polymerase; 0.683 ± 0.18 with DNA primase; 1.05 ± 0.23 with GlmU. Also, the relative enzymatic activity in the experiment with Guanlyate kinase came to 0.988 ± 0.13; with MurA, 0.08776 ± 0.00022; in the experiment with MurD, 0.581 ± 0.39; with MurF it was 0.979 ± 0.2; in the experiment with RNA polymerase, 0.979 ± 0.23.

Turning to `NCCC(O)C(=O)NC1CC(N)C(OC2OC(CN)C(O)C(O)C2O)C(O)C1OC1OC(CO)C(O)C(N)C1O.O` (stereo not drawn), the relative enzymatic activity with DNA gyrase was found to be 0.693 ± 0.16; in the experiment with DNA helicase it was 0.562 ± 0.14; with DNA ligase, 0.998 ± 0.06; in the experiment with DNA polymerase, 0.875 ± 0.12; with DNA primase, 0.824 ± 0.023; with GlmU, 0.994 ± 0.011. The relative enzymatic activity in the experiment with Guanlyate kinase worked out at 0.647 ± 0.01; with MurA, 0.963 ± 0.055; with MurD it was 0.564 ± 0.37; with MurF it was 0.962 ± 0.21; in the experiment on RNA polymerase it was 0.434 ± 0.49.

Regarding `N[C@@H](C(=O)N[C@@H]1C(=O)N2C(C(=O)O)=C(Cl)CS[C@H]12)c1ccccc1`, the relative enzymatic activity was 0.759 ± 0.31 in the experiment with DNA gyrase; 0.537 ± 0.076 with DNA helicase; 1.02 ± 0.078 with DNA ligase; 1.1 ± 0.25 with DNA polymerase; 0.801 ± 0.021 with DNA primase; 0.911 ± 0.035 in the experiment with GlmU. The relative enzymatic activity came out at 0.87 ± 0.074 with Guanlyate kinase; 0.168 ± 0.067 with MurA; 0.579 ± 0.39 in the experiment with MurD; 0.954 ± 0.21 with MurF; 0.766 ± 0.036 in the experiment with RNA polymerase.

For `Oc1c(Cl)cc(Cl)c2cccnc12`, the relative enzymatic activity amounted to 0.515 ± 0.28 in the experiment on DNA gyrase; 0.476 ± 0.16 with DNA helicase; 1.11 ± 0.24 with DNA ligase; 1.11 ± 0.21 in the experiment with DNA polymerase; 0.637 ± 0.12 with DNA primase; 1.21 ± 0.19 with GlmU. The relative enzymatic activity came to 0.854 ± 0.039 with Guanlyate kinase; 0.88 ± 0.26 with MurA; 0.642 ± 0.46 in the experiment with MurD; 0.98 ± 0.18 with MurF; 0.7619 ± 0.0022 in the experiment on RNA polymerase.

With `CS(=O)(=O)c1ccc(C(O)C(CF)NC(=O)C(Cl)Cl)cc1` (stereo not drawn), the relative enzymatic activity turned out to be 0.854 ± 0.44 with DNA gyrase; 0.577 ± 0.2 in the experiment with DNA helicase; 1.21 ± 0.24 with DNA ligase; 1.29 ± 0.35 with DNA polymerase; 0.8787 ± 0.0014 with DNA primase; 0.977 ± 0.042 in the experiment with GlmU. In addition, the relative enzymatic activity came out at 0.976 ± 0.14 with Guanlyate kinase; 0.796 ± 0.099 in the experiment with MurA; 0.575 ± 0.38 in the experiment with MurD; 0.945 ± 0.21 with MurF; 0.916 ± 0.026 in the experiment on RNA polymerase.

These data come from the supplement of paper PMC9446081.
